{"source": "PubChem BioAssay (NCI)", "note": "The panel holds about 83,000 compounds, 20% with a hit somewhere; the sample as a whole holds those more often.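 Note: values are percent growth. 100 is the growth of untreated cells, values between 100 and 0 indicate rising inhibition; between -100 and 0 indicates cell death.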 Unmarked numbers belong to inactive results. The source made the active and inactive calls. How the source made its calls: active means growth percent below 10; inactive means the rest."}
{"tested_on": "HL-60(TB) leukemia", "experiment": "NCI-60 one-dose screen, 48 h (100 = growth as untreated, 0 = no growth, -100 = all killed)", "settings": "10 µM unless noted"}
{"smiles": "CN(C)CC/C=C1\\c2ccccc2Sc2ccc(Cl)cc21", "growth": "94.2%"}
{"smiles": "CC(=O)c1ccc(C)cc1", "growth": "93.4%"}
{"smiles": "COc1ccc(/C=N\\N2CCOCC2)cc1OC1CCCC1", "growth": "104%"}
{"smiles": "COc1cc2c(c(OC)c1OC)CCC(c1cccc(NC(=O)c3cccc(Br)c3)c1)O2", "note": "(configuration not stated)", "growth": "97%"}
{"smiles": "CCOC(=O)c1c(C)c(C(=O)OCC)n(C)c1C", "growth": "85.9%"}
{"smiles": "CC(C)c1ccccc1NC(=O)N1CCC(C(C)C)CC1", "growth": "105%"}
{"smiles": "Clc1ccc(N2N=C(c3cccc(Nc4ccncc4)c3)CC2c2ccc3c(c2)OCO3)cc1", "note": "(configuration not stated)", "growth": "22.5%"}
{"smiles": "O=C1C(=O)c2ccccc2C(O)=C1CCCc1ccc(Oc2ccccc2)cc1", "growth": "44.3%"}
{"smiles": "COc1c(C)c2c(c(O)c1C/C=C(\\C)CCC(=O)OCCN1CCOCC1)C(=O)OC2", "growth": "36.7%"}
{"smiles": "COc1ccc(-c2cs/c(=N\\N=C\\c3ccc(O)cc3O)n2/N=C/c2ccc(O)cc2O)cc1", "growth": "-32.6% (active)"}
{"smiles": "O=C(/C(=C/c1ccccc1)CBr)c1ccccc1", "growth": "9.09% (active)"}
{"smiles": "Nc1cc(N)c(N=Nc2ccc(S(=O)(=O)O)cc2)cc1N=Nc1ccc(-c2ccc(N=Nc3ccc(O)c(C(=O)O)c3)cc2)cc1", "growth": "111%"}
{"smiles": "COc1cc(C(=O)/C=C/c2ccc(OCCCCCC[P+](c3ccccc3)(c3ccccc3)c3ccccc3)cc2)cc(OC)c1OC", "growth": "11.5%"}
{"smiles": "Cc1cc(C(=O)Nc2ncc(Cc3cccc(C(F)(F)F)c3)s2)c2ccccc2n1", "growth": "-33.8% (active)"}
{"smiles": "N=c1c(S(=O)(=O)c2ccccc2)cc2c(=O)n3ccccc3nc2n1CC1CCCO1", "note": "(configuration not stated)", "growth": "109%"}
{"smiles": "Cc1c(-c2ccc(C3CCCCC3)cc2)nc2ccc(F)cc2c1C(=O)O", "growth": "24.8%"}
{"smiles": "CCOC(=O)C(C)(c1ccccc1)c1ccccc1", "growth": "104%"}
{"smiles": "COc1ccc(/C=C/C(c2cc(OC)c(OC)c(OC)c2)n2cncn2)cc1O", "note": "(configuration not stated)", "growth": "-36.3% (active)"}
{"smiles": "O=C(c1ccc(Cl)cc1Cl)N1c2ccccc2Sc2ccccc21", "growth": "35.8%"}
{"smiles": "CC(Sc1nc2sc3c(c2c(=O)n1-c1ccc(Cl)cc1)CCCC3)C(=O)Nc1nc(-c2ccc(Br)cc2)cs1", "note": "(configuration not stated)", "growth": "98.6%"}
{"smiles": "COC(=O)c1[nH]nc(OC)c1C1(C(C#N)c2nc3ccccc3s2)CCCc2ccccc21", "note": "(configuration not stated)", "growth": "79.8%"}
{"smiles": "O=c1cc(-c2ccccc2)[nH]c2ccccc12", "growth": "45%"}
{"smiles": "COC(=O)C(C)NC1=C(Cl)C(=O)C(NC(C)C(=O)OC)=C(Cl)C1=O", "note": "(configuration not stated)", "growth": "97.8%"}
{"smiles": "O=C1CCc2c(sc3[nH]c(=S)n(Cc4ccc(Cl)cc4)c(=O)c23)C1", "growth": "-5.26% (active)"}
{"smiles": "CNCCNc1nc2ccccc2c2c(=O)c3cccc(OC)c3sc12", "growth": "26.5%"}
{"smiles": "CN(C)CC1CCCCCC(CN(C)C)C1=O", "note": "(configuration not stated)", "growth": "26%"}
{"smiles": "Nc1c(S(=O)(=O)O)cc2c3c(cccc13)C(=O)OC2=O", "growth": "134%"}
